Source: PubChem BioAssay
Only some compounds are listed: those with a hit (about 1.9% of all), similar ones and a draw of the others.
VLA-4 allo ag – enhancers of LDV-FITC binding to VLA-4 integrin, primary screen, Jurkat cells, flow cytometry; Integrin alpha-4 (Homo sapiens), P13612; activation, % at 10 µM (by protocol); 24,000 tested, under 10 active; AID 528, 2006;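 active = fluorescent ligand binding to cells raised by more than 40% of the manganese-induced maximum; inconclusive = compound's own fluorescence above 85% of the ligand control signal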;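 also: 0% = ligand binding without compound and 100% = manganese-stimulated maximal binding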
LNCaP diff act – activators of LNCaP prostate cell differentiation, primary screen, flow cytometry side scatter; hit rate 0.56% among 24,000; side scatter shift, % at 10 µM; AID 795, 2007; 4 d;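 active = side scatter shift above 30%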;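 also: androgen-responsive LNCaP prostate cancer cells in charcoal-stripped serum medium; percent of cells past a gate set so DMSO wells show 10% shift; higher shift means more granular cells and more differentiation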
VLA-4 antagonist – inhibitors of LDV-FITC binding to Mn2+-activated VLA-4, primary screen, Jurkat cells. inhibition, % at 10 µM (by protocol). LDV-FITC binding with Mn2+, flow cytometry; 100% = Mn2+-driven binding gain fully reversed. hit rate 0.2% among 24,000. Integrin alpha-4 (Homo sapiens), P13612. AID 529, 2006;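 active = inhibition above 50%; inconclusive = compound itself fluorescent, judged against control cell fluorescence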;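 also: 0% = Mn2+ stimulated cells lacking compound and 100% = ligand binding without Mn2+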
FPR ligand – human FPR ligands by binding competition, primary screen, cell-based, FPRL1 counter-screen, flow cytometry; fMet-Leu-Phe receptor (Homo sapiens), P21462; FPR-expressing cells, fluorescent ligand binding; inhibition, % (concentration not given with the values); hit rate 0.74% among 24,000;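 also: 0% = buffer wells and 100% = receptor blocker peptide wells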
Jurkat autofluor – compound autofluorescence on Jurkat cells, primary screen, artefact control for VLA-4 allosteric ligand project, cell-based, flow cytometry; fluorescence ratio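 (tested at 10 µM compound in the well)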; active compounds read high; 1 = vehicle-only cell background; AID 576, 2007; hit rate 0.61% among 24,000;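 active = fluorescence ratio above 2.44, which is 1 plus 3 SD of all ratios; inconclusive = signal too bright to measure linearly, ratio around 10 or more; inactive = fluorescence ratio below 2.44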;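 also: green fluorescence of cells measured with 488 nm excitation and 530 nm emission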
FPRL1 binder – human FPRL1 ligands by binding competition, primary screen, cell-based, FPR counter-screen, flow cytometry | N-formyl peptide receptor 2 (Homo sapiens), P25090 | FPRL1-expressing cells, fluorescent ligand binding inhibition | inhibition, % (no concentration beside the values) | hit rate 0.3% among 24,000 | AID 441, 2006;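 also: 0% = buffer alone and 100% = receptor blocker peptide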
Target sequence (P25090 whole entry, looked up): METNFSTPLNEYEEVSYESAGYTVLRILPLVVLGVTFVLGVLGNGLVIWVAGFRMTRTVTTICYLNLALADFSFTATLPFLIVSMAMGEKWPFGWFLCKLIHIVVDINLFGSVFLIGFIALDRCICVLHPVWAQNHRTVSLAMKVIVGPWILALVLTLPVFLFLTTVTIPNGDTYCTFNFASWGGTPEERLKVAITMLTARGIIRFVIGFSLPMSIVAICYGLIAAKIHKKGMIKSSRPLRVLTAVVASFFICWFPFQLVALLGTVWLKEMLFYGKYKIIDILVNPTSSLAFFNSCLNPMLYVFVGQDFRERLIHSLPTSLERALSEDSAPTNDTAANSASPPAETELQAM
* = called active by the depositor. Rule as the data show it, unless noted: active = inhibition above about 30%; inconclusive = no clear call, values can overlap the other calls; inactive = below that.

Results for CCOC(=O)C1=C(C)Nc2nnnn2C1c1c[nH]c2ccccc12 (centres undefined) ?
VLA-4 allo ag: 6; LNCaP diff act: 6; VLA-4 antagonist: -18; FPR ligand: 3; Jurkat autofluor: 1.1; FPRL1 binder: -5

Results for CCC(C)NC(=O)c1cn(C)c(=O)c2cc(OC)c(OC)cc12 (centres undefined) ?
VLA-4 allo ag: -2; LNCaP diff act: 37*; VLA-4 antagonist: 23; FPR ligand: 6; Jurkat autofluor: 0.91; FPRL1 binder: 6

How did COc1ccc2nc(Nc3nc(C)c(C(C)=O)s3)sc2c1 do in these assays?
VLA-4 allo ag: -12; LNCaP diff act: 7; VLA-4 antagonist: 63*; FPR ligand: 6; Jurkat autofluor: 1.2; FPRL1 binder: 59*

Results for C=CCOc1ccccc1/C=c1\sc2nc(=O)c(C)nn2c1=O ?
VLA-4 allo ag: 10; LNCaP diff act: 6; VLA-4 antagonist: -24; FPR ligand: 13; Jurkat autofluor: 1.1; FPRL1 binder: 21

What do the screens show for `Cc1cccc2cc(C#N)c(SCCN3CCCCC3)nc12`?
VLA-4 allo ag: 6; LNCaP diff act: 40*; VLA-4 antagonist: -6; FPR ligand: 2; Jurkat autofluor: 1.3; FPRL1 binder: -3

Results for Cc1ccc(C)c(/C(O)=C2\C(=O)C(=O)N(CCCn3ccnc3)C2c2ccncc2)c1 (centres undefined) ?
FPR ligand: 37*; FPRL1 binder: 25

What do the screens show for `O=C(O)CCC(=O)c1c[nH]c2ccccc12`?
VLA-4 allo ag: 11; LNCaP diff act: 15; VLA-4 antagonist: -46; FPR ligand: -6; Jurkat autofluor: 1; FPRL1 binder: 1

How did Cc1ccc(NC(=O)C2CCCN(S(=O)(=O)c3cccs3)C2)cc1 (centres undefined) do in these assays?
VLA-4 allo ag: -13; LNCaP diff act: 11; VLA-4 antagonist: 68*; FPR ligand: -5; Jurkat autofluor: 1.1; FPRL1 binder: 11

Results for Cc1[nH]n2c(=O)cc(C(C)(C)C)nc2c1-c1ccccc1 ?
FPR ligand: 4; FPRL1 binder: 2

What do the screens show for `CCN(C(=O)Cc1c(C(=O)O)[nH]c2ccccc12)c1cc(OC)ccc1OC`?
VLA-4 allo ag: 5; LNCaP diff act: 8; VLA-4 antagonist: -14; FPR ligand: 32*; Jurkat autofluor: 1.1; FPRL1 binder: 0

Results for COc1ccc2[nH]cc(CCN=C3SCC(=O)N3C)c2c1 ?
VLA-4 allo ag: inconclusive; LNCaP diff act: 10; VLA-4 antagonist: inconclusive; FPR ligand: 0; Jurkat autofluor: 1.4; FPRL1 binder: 3

Results for O=S(=O)(Nc1ccc2c(c1)OCCO2)c1cnc[nH]1 ?
VLA-4 allo ag: -1; LNCaP diff act: 13; VLA-4 antagonist: -13; FPR ligand: 6; Jurkat autofluor: 0.95; FPRL1 binder: -2

How did O=C(NCC(c1cccnc1)N1CCN(c2ccc(F)cc2)CC1)c1ccc(F)cc1 (centres undefined) do in these assays?
VLA-4 allo ag: -2; LNCaP diff act: 10; VLA-4 antagonist: 8; FPR ligand: -3; Jurkat autofluor: 1.1; FPRL1 binder: -2

What do the screens show for `CC(C)NS(=O)(=O)c1cccc2nsnc12`?
VLA-4 allo ag: -3; LNCaP diff act: 11; VLA-4 antagonist: -10; FPR ligand: 3; Jurkat autofluor: 1.1; FPRL1 binder: -4

What do the screens show for `Cc1ccc(-c2noc(CCC(=O)N3CCCc4ccccc43)n2)cc1`?
VLA-4 allo ag: inconclusive; LNCaP diff act: 9; VLA-4 antagonist: inconclusive; FPR ligand: -1; Jurkat autofluor: 1.1; FPRL1 binder: 1

How did CCOc1cccc2cc(-c3cn4cc(C)ccc4n3)c(=O)oc12 do in these assays?
VLA-4 allo ag: 6; LNCaP diff act: 57*; VLA-4 antagonist: -19; FPR ligand: 6; Jurkat autofluor: 1; FPRL1 binder: 1

What do the screens show for `O=C(NC1CCCC1)c1ccc(CS(=O)(=O)c2ccc(Br)cc2)o1`?
VLA-4 allo ag: -7; LNCaP diff act: 5; VLA-4 antagonist: 10; FPR ligand: -9; Jurkat autofluor: 1.1; FPRL1 binder: -10

How did COc1ccc(Cc2n[nH]c(=O)c3ccccc23)cc1OC do in these assays?
VLA-4 allo ag: 5; VLA-4 antagonist: -14; FPR ligand: 6; Jurkat autofluor: 0.98; FPRL1 binder: -5

How did Cc1cc(C)n(-c2nc3ccccc3nc2Nc2ccc3c(c2)OCO3)n1 do in these assays?
VLA-4 allo ag: inconclusive; LNCaP diff act: 21; VLA-4 antagonist: inconclusive; FPR ligand: -9; Jurkat autofluor: 1.5; FPRL1 binder: -4

How did c1ccc2c(c1)nc(Nc1ccc3c(c1)OCO3)c1nnnn12 do in these assays?
VLA-4 allo ag: inconclusive; LNCaP diff act: 14; VLA-4 antagonist: inconclusive; FPR ligand: -12; Jurkat autofluor: 3.2*; FPRL1 binder: -10

How did COc1cc2[nH]c(=O)n(CCCCCC(=O)N3CC=C(c4ccccc4)CC3)c(=O)c2cc1OC do in these assays?
VLA-4 allo ag: -1; VLA-4 antagonist: 13; Jurkat autofluor: 1.1

Results for CCn1c(Oc2ccc(Oc3ncc(Cl)cc3Cl)cc2)nc2c1c(=O)n(C)c(=O)n2C ?
VLA-4 allo ag: 3; LNCaP diff act: 6; VLA-4 antagonist: -2; FPR ligand: -7; Jurkat autofluor: 1; FPRL1 binder: 8

How did CC(=O)C1=C(C)N=c2s/c(=C/c3ccc4c(c3)OCO4)c(=O)n2C1c1ccc(N(C)C)cc1 (centres undefined) do in these assays?
VLA-4 allo ag: inconclusive; LNCaP diff act: 1; VLA-4 antagonist: inconclusive; FPR ligand: inconclusive; Jurkat autofluor: 8.5*; FPRL1 binder: 13

Results for O=S(=O)(Nc1cccc2ncccc12)c1cccs1 ?
VLA-4 allo ag: inconclusive; LNCaP diff act: 34*; VLA-4 antagonist: 37; FPR ligand: 13; Jurkat autofluor: 1.2; FPRL1 binder: 39*

How did COc1ccccc1C1/C(=C(/O)c2ccccc2)C(=O)C(=O)N1CC(C)C (centres undefined) do in these assays?
VLA-4 allo ag: 10; LNCaP diff act: 11; VLA-4 antagonist: -18; FPR ligand: 63*; Jurkat autofluor: 1.1; FPRL1 binder: -4

What do the screens show for `Cc1nn(Cc2ccc(Cl)cc2)c(C)c1NC(=O)C1CC=CCC1C(=O)O` (centres undefined)?
VLA-4 allo ag: 5; LNCaP diff act: 4; VLA-4 antagonist: -12; FPR ligand: 5; Jurkat autofluor: 1; FPRL1 binder: -2
